For 36 molecules, composite z-score results are on record in PubChem BioAssay.

Neurogenic locus notch homolog protein 3 (Homo sapiens), sequence (Q9UM47 whole entry, looked up): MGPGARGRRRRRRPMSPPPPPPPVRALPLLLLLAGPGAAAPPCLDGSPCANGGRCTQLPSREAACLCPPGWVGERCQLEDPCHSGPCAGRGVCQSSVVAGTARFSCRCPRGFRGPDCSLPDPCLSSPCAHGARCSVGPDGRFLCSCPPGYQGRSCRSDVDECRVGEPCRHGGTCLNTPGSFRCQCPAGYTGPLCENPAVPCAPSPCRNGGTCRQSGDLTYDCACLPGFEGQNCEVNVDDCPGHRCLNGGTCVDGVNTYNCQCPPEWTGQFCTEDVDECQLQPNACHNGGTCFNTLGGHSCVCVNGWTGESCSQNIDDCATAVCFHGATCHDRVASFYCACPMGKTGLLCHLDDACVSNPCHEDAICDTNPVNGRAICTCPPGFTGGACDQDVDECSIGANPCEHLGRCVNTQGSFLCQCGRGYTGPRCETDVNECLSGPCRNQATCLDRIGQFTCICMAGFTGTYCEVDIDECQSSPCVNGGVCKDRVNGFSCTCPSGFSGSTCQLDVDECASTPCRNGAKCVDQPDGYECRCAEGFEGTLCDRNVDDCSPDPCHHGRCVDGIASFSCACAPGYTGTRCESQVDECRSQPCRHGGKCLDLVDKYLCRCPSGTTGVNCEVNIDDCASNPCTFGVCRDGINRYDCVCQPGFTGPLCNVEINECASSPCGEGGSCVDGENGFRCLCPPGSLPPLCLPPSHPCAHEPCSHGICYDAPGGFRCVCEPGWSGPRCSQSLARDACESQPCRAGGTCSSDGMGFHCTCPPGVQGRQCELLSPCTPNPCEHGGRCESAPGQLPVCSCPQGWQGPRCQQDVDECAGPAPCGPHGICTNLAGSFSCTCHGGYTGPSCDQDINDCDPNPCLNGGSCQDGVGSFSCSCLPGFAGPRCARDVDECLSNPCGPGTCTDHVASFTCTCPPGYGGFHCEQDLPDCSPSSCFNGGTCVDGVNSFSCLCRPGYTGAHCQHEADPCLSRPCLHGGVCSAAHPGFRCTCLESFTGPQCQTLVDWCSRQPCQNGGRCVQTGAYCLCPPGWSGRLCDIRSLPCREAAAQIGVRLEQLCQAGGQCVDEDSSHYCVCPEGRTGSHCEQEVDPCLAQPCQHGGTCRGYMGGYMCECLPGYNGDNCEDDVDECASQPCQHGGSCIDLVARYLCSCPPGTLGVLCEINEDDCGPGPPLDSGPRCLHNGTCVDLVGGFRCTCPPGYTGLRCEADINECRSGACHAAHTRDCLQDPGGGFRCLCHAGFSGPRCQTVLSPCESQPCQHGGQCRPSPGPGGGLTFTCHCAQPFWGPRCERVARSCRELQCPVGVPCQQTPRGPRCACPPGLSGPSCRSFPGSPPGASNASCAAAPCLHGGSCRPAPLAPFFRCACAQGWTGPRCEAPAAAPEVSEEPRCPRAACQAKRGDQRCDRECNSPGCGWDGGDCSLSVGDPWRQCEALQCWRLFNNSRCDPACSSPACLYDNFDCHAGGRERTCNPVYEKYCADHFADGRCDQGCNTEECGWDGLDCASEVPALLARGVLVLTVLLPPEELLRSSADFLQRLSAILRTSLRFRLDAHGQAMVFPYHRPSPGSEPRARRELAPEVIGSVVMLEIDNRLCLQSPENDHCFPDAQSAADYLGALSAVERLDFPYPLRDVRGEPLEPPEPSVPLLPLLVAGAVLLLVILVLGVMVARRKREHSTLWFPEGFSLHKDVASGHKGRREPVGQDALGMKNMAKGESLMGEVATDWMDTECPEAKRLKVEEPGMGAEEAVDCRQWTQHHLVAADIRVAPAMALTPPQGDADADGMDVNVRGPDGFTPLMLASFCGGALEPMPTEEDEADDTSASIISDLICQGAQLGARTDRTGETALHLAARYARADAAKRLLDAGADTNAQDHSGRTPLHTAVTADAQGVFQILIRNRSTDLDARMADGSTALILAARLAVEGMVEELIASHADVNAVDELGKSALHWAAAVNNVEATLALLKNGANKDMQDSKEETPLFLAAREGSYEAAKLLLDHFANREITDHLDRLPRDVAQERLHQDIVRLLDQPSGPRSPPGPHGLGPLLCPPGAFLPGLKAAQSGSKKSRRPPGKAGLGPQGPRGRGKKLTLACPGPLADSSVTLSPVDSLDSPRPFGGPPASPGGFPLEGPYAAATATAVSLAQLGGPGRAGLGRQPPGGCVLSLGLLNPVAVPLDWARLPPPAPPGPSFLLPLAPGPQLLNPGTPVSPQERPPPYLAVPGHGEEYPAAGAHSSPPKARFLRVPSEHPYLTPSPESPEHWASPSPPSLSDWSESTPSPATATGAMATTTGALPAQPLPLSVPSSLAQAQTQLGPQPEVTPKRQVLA

The first test concerns the target Neurogenic locus notch homolog protein 3 (Homo sapiens) (UniProt Q9UM47). Put plainly: small molecules binding NOTCH3 protein – biochemical, 635/667 nm fluorescence, primary screen (AID 1096). Particulars: small-molecule microarray, 635 nm fluorescence, higher = more signal.
`O=C1CCCC=C1C(O)c1ccc([N+](=O)[O-])cc1` (stereo unspecified) showed a composite z-score of 0.273.
Turning to `COC(=O)CC=C[C@@H](C)[C@@H](C=NOC(C)CN1CCCCc2nc(C)c(C)cc21)NS(=O)(=O)c1ccc(C)cc1` (stereo partly specified), the composite z-score was determined as 0.265.
The same measure, in the same setting: the value for `CC(CCC(=O)OC[C@H]1O[C@H](C#Cc2ccccc2)C=C[C@@H]1Oc1ccc(C)cc1)=NOC(C)CN1CCCc2nc(C)c(C)cc21` (stereo partly specified) was 0.894.
The molecule `CCN1C(=O)[C@H]2[C@H]3[C@H](O)[C@H](O)CC(=NO[C@H](C)c4cn([C@@H]5COC[C@H]5O)nn4)[C@@H]3CC[C@H]2C1=O` showed a composite z-score of 0.0689.
With `COc1ccc(-c2cnnc(CCCn3ccnc3-c3ccccc3)n2)cc1`, the composite z-score turned out to be 0.876.

Test system in the next test: not listed separately
As to the kind of experiment: probe aEGFR binding to arrayed compounds – biochemical, biotinylated probe, 635/667 nm fluorescence, primary screen (AID 1097).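 Also: probe is a biotinylated anti-EGFR antibody binding compounds printed on slides; score combines fluorescence near 667 nm and signal to noise of each spot.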 The conditions noted are these: small-molecule microarray, higher = more signal.
With `O=C1C=C[C@@H](O)[C@@H]2[C@@H]3C(=O)N(C4CCCCC4)C(=O)[C@@H]3CC[C@@H]12`, the composite z-score was 0.0587.
In turn, `C[C@@H]1CC[C@H]2C(=O)OC(Cc3ccccc3)CN2[C@H]1c1ccc(Br)cc1` (stereo partly specified) displayed a composite z-score of -0.133.
On the same count and under the same terms, the value for `O=C1[C@H]2[C@H]3[C@H](O)[C@H](O)CC(=NO[C@@H]4O[C@H](CO)[C@@H](O)[C@H](O)[C@H]4O)[C@H]3CC[C@H]2C(=O)N1c1ccc(F)cc1F` was -0.0084; that for `COc1ccc(COC(=O)NN=C2C[C@@H](O)[C@@H](O)[C@@H]3[C@@H]4C(=O)N([C@@H](C)c5ccccc5)C(=O)[C@@H]4CC[C@H]23)cc1` was -0.137.
The molecule `CC(=O)OC[C@H]1O[C@H](CC=NO[C@H](C)c2cn([C@@H]3COC[C@H]3O)nn2)C=C[C@@H]1OC(C)=O` showed a composite z-score of -0.0845.
On to `COc1ccc(O[C@H]2C=C[C@@H](c3ccccc3)O[C@@H]2CO)cc1`, for which the composite z-score was -0.0146.
The molecule `CCOC(=O)[C@H](Cc1ccccc1)NC(=O)CCC1CC(OC(=O)NCCc2ccc(F)cc2)CC2(CCCC(COC(=O)NCCOc3ccccc3)O2)O1` (stereo partly specified) registered a composite z-score of 0.0009.
On the same count and under the same terms, the value for `O=C1C[C@@H](O)[C@@H](O)[C@@H]2[C@@H]3C(=O)N(C4CCCCC4)C(=O)[C@@H]3CC[C@@H]12` was -0.0921; that for `CC(CCN1CCCCc2nc(C)c(C)cc21)=NO[C@@H](C)c1cc(-c2c(C)cc(C)cc2C)no1` was -0.343; that for `CCOC(=O)[C@H](CC(C)C)NC(=O)CCC1CC(OC(=O)NCc2ccc3c(c2)OCO3)CC2(CCCC(COC(=O)NCCOc3ccccc3)O2)O1` (stereo partly specified) was -0.013.
Regarding `C=CC[C@@H]1C=C[C@H](ON=C(C)CCN2CCCc3nc(C)c(C)cc32)[C@@H](CO)O1`, the composite z-score stood at 0.142.
`O=C1CCCC=C1C(O)C1CCCCC1` (stereo unspecified) showed a composite z-score of -0.294.
Same read-out and setting: the value for `CO[C@H]1COC(=O)CC=C[C@H](C)[C@H](OC)COC(=O)[C@@H](C)NC(=O)CC=C[C@@H]1C` was -0.0313; that for `COC(=O)CC=C[C@@H](C)[C@@H](C=NOC[C@@H](C)[C@H](OCc1ccccc1)C(C)C)OC` was -0.126.
Consider `CC(C)CON=C1C[C@@H](O)[C@@H](O)[C@@H]2[C@@H]3C(=O)N(C(C)(C)C)C(=O)[C@@H]3CC[C@@H]12`, for which the composite z-score is -0.0638.
Take `CC1(C)O[C@H]2OC([C@H](O)CON3C(=O)c4ccccc4C3=O)[C@H](O)[C@H]2O1` (stereo partly specified): the composite z-score is 0.0434.
As for `CCOC(=O)CCN1C(=O)[C@H]2[C@H]3[C@H](O)[C@H](O)CC(=NNC(=O)OCC)[C@H]3CC[C@H]2C1=O`, the composite z-score was -0.12.
Still for that read-out and setting: the value for `CCN(CC)CC(O)CN1CCCCc2nc(C)c(C)cc21` (stereo unspecified) was -0.0148; that for `CC(C)=NO[C@@H](C)c1cn([C@H](CO)Cc2ccccc2)nn1` was 0.255.
For `O=C(NN=C1C[C@@H](O)[C@@H](O)[C@@H]2[C@@H]3C(=O)N(Cc4ccccc4)C(=O)[C@@H]3CC[C@H]12)OCc1ccccc1`, the composite z-score is -0.0796.
Consider `CCOC(=O)CCN1C(=O)[C@H]2[C@H]3[C@H](O)[C@H](O)CC(=NOCC=C(C)CCC=C(C)C)[C@H]3CC[C@H]2C1=O`, for which the composite z-score worked out at 0.106.
Turning to `CC(=O)OC[C@H]1O[C@@H](ON=C2[C@H]3CCn4c(=O)n(-c5ccccc5)c(=O)n4[C@H]3[C@H](O)[C@@H]3O[C@H]23)[C@H](OC(C)=O)[C@@H](OC(C)=O)[C@@H]1OC(C)=O`, the composite z-score is -0.0485.
Consider `O=C1CCCC=C1C(O)COCc1ccccc1` (stereo unspecified), for which the composite z-score is -0.142.
As for `C[C@H]1CC[C@@H](C(=O)O)N[C@@H]1c1cccc(N2CCCC2=O)c1`, the composite z-score was -0.123.
Regarding `COC(=O)[C@H](C)NC(=O)CCC1CC(OC(=O)NCc2ccc3c(c2)OCO3)CC2(CCCC(COC(=O)NCCCN3CCCC3=O)O2)O1` (stereo partly specified), the composite z-score is -0.0128.
In turn, `CC(C)(C)N1C(=O)[C@H]2[C@@H]3C(=CC[C@H]2C1=O)C(=O)[C@H]1O[C@H]1[C@H]3O` came in with a composite z-score of -0.152.
Same read-out and setting: the value for `CCOC(=O)NN=C1C[C@@H](O)[C@@H](O)[C@@H]2[C@@H]3C(=O)N(C[C@@H]4CCCO4)C(=O)[C@@H]3CC[C@H]12` was -0.0668; that for `CC(C)=CCCC(C)=CCON=C1C[C@@H](O)[C@@H](O)[C@@H]2[C@@H]3C(=O)N(Cc4ccc5c(c4)OCO5)C(=O)[C@@H]3CC[C@H]12` was -0.0271; that for `CC(=O)OC[C@H]1O[C@H](CC=NOC(C)CN2CCCCc3nc(C)c(C)cc32)C=C[C@@H]1OC(C)=O` (stereo partly specified) was 0.43.
`CCOC(=O)[C@H](Cc1ccccc1)NC(=O)CCC1CC(OC(=O)NCCc2ccc(F)cc2)CC2(CCCC(COC(=O)NCc3cccc(C(F)(F)F)c3)O2)O1` (stereo partly specified) displayed a composite z-score of 0.12.
For `O=C1C=C[C@@H](O)[C@@H]2[C@@H]3C(=O)N(Cc4ccc5c(c4)OCO5)C(=O)[C@@H]3CC[C@@H]12`, the composite z-score is -0.0731.
In turn, `O=C1CCCC=C1C(O)c1ccc([N+](=O)[O-])cc1` (stereo unspecified) had a composite z-score of 0.613.
Still for that read-out and setting: the value for `COC(=O)CC=C[C@@H](C)[C@@H](C=NOC(C)CN1CCCCc2nc(C)c(C)cc21)NS(=O)(=O)c1ccc(C)cc1` (stereo partly specified) was -0.0836; that for `CC(CCC(=O)OC[C@H]1O[C@H](C#Cc2ccccc2)C=C[C@@H]1Oc1ccc(C)cc1)=NOC(C)CN1CCCc2nc(C)c(C)cc21` (stereo partly specified) was -0.0267.
In turn, `CCN1C(=O)[C@H]2[C@H]3[C@H](O)[C@H](O)CC(=NO[C@H](C)c4cn([C@@H]5COC[C@H]5O)nn4)[C@@H]3CC[C@H]2C1=O` showed a composite z-score of -0.0678.
Regarding `COc1ccc(-c2cnnc(CCCn3ccnc3-c3ccccc3)n2)cc1`, the composite z-score was determined as 0.137.
